Test results reported in the supplement of paper PMC11732987, “Enantioselective OTUD7B fragment discovery through chemoproteomics screening and high-throughput optimisation” (Communications Chemistry, 2025).

Tests used:
Assay in all cases: log2 ratio of Biotin-Ahx-Ub-VS probe labelling (fragment/DMSO); higher = less target engagement (more negative = stronger competition), active = hit call of the paper (q ≤ 0.05, log2 ratio ≤ -1)
Settings in all cases: compound concentration: 200 uM; treatment time: 3 h
USP19 = target: T1, USP19 (UniProt O94966)
T1 sequence (whole entry): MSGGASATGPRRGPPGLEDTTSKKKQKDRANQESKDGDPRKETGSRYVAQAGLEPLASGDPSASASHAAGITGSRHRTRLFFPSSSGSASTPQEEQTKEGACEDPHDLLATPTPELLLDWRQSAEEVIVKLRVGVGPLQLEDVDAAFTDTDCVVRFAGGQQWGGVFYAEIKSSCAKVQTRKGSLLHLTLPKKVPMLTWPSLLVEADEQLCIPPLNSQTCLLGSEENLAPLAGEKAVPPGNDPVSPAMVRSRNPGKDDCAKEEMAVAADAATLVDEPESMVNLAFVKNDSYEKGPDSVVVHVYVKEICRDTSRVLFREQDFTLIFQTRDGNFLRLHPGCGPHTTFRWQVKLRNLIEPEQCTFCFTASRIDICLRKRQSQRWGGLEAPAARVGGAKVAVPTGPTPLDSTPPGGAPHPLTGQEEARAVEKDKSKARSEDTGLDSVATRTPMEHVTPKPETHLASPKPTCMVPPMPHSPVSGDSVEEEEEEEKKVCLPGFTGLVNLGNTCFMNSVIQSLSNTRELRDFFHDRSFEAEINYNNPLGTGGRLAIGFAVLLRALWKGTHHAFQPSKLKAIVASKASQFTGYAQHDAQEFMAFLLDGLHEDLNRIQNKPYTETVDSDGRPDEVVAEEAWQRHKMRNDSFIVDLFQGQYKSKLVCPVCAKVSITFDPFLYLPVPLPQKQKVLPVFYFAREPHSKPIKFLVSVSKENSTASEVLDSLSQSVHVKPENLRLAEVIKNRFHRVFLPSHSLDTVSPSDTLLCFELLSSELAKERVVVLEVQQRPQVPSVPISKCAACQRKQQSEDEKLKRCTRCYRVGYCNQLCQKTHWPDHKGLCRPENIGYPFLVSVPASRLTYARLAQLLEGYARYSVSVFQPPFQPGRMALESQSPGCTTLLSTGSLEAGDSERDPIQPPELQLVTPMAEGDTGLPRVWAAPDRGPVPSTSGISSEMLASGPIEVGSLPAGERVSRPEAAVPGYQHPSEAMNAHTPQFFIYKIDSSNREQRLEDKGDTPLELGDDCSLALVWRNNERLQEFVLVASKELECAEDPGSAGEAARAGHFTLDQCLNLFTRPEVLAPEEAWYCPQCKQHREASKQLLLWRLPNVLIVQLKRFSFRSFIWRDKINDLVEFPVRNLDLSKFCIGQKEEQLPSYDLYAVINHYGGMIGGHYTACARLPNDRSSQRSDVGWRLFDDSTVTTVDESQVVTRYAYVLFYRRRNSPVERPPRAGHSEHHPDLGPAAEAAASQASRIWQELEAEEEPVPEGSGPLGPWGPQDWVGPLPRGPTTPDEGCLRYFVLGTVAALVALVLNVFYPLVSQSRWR
In short: (§1)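 HEK293T lysate (495 µg per sample, in Tris/CHAPS/IGEPAL buffer with protease inhibitors) was exposed in triplicate for 3 h to fragment at 200 µM or to vehicle, then to Biotin-Ahx-Ub-VS at 0.5 µM final for 1 h. Labelled DUBs were enriched on NeutrAvidin, digested with LysC and trypsin, and analysed by diaPASEF LC-MS/MS. Spectronaut label-free quantities were normalised to the global median, and values are average log2 ratios of fragment over vehicle from an unpaired t-test. Only proteins with ≥2 unique peptides were used.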

USP22 = target: T2, USP22 (UniProt Q9UPT9)
T2 sequence (whole entry): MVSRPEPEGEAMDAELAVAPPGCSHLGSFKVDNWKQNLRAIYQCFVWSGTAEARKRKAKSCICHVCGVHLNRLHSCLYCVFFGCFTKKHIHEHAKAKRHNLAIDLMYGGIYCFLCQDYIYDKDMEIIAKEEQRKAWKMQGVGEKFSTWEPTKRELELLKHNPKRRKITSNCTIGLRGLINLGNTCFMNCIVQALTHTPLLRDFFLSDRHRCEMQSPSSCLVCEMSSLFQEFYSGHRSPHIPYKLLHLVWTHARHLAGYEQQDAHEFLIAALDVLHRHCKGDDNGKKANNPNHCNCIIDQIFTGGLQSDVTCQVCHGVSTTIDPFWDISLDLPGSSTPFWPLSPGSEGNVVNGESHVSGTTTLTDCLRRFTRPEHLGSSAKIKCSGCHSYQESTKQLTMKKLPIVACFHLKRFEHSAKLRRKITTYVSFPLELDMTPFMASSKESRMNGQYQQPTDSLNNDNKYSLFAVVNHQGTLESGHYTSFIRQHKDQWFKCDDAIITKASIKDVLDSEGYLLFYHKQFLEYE
In short: as §1

USP24 = USP24 (UniProt Q9UPU5)
Chain of USP24 (Q9UPU5 whole entry): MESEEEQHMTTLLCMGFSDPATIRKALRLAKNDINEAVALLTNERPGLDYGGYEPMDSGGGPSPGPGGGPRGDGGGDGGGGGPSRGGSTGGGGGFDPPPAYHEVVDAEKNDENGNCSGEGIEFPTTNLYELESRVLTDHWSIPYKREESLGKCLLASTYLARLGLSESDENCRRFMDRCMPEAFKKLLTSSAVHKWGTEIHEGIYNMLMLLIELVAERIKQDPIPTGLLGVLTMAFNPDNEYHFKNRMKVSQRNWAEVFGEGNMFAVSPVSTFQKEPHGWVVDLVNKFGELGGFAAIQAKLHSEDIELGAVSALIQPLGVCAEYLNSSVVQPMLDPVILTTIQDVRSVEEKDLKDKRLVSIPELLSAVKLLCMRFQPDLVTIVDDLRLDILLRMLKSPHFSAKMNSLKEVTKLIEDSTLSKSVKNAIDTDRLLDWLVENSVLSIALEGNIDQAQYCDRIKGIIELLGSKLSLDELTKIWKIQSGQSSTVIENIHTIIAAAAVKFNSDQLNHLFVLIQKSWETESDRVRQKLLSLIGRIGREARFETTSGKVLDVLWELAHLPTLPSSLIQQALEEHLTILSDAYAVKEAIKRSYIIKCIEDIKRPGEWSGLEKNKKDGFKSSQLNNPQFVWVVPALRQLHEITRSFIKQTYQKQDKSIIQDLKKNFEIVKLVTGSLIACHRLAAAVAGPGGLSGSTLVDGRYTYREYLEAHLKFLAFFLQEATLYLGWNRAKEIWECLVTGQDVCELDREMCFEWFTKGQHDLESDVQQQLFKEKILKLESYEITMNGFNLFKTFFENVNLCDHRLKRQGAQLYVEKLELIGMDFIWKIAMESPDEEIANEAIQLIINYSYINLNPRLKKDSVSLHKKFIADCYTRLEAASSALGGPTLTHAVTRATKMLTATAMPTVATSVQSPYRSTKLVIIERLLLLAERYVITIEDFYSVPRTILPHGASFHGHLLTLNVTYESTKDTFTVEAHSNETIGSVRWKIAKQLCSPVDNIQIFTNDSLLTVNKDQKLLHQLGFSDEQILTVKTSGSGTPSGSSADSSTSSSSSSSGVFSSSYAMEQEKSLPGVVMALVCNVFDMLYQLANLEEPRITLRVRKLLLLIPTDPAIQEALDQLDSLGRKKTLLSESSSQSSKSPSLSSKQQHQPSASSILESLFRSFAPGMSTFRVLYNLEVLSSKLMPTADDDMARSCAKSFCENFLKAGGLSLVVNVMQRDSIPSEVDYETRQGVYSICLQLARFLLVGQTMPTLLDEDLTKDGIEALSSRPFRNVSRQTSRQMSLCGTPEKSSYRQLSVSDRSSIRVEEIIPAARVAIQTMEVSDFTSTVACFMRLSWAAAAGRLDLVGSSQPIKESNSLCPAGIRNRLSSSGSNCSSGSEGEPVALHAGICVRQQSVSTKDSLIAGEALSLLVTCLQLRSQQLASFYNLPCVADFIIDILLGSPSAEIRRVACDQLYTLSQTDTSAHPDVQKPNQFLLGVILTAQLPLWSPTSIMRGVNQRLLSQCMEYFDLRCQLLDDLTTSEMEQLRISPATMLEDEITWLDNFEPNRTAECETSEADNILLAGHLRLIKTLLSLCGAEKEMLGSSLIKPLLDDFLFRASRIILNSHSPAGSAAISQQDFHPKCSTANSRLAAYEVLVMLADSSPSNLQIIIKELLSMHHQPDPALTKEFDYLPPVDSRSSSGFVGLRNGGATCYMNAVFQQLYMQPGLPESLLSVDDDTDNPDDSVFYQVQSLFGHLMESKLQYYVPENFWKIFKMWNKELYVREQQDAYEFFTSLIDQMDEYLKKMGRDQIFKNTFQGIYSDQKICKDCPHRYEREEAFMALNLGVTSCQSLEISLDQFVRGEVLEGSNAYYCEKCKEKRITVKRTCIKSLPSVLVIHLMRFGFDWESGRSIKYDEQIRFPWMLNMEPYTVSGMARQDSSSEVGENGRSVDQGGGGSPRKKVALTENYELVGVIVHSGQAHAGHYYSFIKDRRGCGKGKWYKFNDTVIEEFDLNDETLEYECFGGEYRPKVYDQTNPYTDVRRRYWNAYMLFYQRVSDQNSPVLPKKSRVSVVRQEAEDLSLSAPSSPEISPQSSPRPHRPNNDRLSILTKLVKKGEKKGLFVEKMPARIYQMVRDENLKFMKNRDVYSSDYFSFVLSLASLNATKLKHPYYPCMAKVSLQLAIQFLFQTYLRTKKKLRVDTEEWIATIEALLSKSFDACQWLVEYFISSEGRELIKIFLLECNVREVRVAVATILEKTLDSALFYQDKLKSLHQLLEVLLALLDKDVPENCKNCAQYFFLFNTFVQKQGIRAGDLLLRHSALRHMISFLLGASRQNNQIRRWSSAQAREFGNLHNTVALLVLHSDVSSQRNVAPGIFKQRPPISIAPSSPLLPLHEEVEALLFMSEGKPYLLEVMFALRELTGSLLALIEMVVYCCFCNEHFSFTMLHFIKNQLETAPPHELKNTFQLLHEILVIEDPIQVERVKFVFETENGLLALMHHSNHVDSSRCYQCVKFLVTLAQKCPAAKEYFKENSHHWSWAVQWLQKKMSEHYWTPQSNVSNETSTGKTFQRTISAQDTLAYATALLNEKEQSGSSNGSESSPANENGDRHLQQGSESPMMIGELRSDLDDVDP
In short: as §1

USP25 = target: T3, USP25 (UniProt Q9UHP3)
T3 sequence (whole entry): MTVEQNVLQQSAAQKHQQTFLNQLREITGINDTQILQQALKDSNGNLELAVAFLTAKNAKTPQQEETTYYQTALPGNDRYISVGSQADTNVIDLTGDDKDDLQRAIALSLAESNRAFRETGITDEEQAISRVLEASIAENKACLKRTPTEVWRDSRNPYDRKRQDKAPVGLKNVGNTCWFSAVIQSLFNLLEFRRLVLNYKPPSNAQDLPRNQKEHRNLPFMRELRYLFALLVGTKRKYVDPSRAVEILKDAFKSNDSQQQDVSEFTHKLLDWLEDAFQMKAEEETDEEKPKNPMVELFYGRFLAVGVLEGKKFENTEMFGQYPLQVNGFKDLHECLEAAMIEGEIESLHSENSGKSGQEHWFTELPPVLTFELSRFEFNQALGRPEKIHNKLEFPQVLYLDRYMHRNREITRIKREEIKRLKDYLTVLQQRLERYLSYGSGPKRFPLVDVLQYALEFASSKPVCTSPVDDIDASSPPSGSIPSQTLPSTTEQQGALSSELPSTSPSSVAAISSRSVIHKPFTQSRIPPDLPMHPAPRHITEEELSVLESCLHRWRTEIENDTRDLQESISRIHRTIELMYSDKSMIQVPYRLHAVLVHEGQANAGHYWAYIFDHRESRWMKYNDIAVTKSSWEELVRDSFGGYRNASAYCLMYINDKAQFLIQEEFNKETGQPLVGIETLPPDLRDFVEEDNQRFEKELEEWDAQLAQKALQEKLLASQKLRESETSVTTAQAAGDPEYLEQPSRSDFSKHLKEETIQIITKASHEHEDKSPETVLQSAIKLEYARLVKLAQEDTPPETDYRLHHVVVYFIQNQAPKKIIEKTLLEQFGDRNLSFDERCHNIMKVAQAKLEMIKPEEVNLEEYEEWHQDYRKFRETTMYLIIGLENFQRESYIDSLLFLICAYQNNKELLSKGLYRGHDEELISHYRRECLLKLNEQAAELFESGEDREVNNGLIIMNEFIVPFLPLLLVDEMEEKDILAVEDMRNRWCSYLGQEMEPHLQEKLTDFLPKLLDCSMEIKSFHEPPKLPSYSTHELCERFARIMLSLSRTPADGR
In short: as §1

USP28 = target: T4, USP28 (UniProt Q96RU2)
T4 sequence (whole entry): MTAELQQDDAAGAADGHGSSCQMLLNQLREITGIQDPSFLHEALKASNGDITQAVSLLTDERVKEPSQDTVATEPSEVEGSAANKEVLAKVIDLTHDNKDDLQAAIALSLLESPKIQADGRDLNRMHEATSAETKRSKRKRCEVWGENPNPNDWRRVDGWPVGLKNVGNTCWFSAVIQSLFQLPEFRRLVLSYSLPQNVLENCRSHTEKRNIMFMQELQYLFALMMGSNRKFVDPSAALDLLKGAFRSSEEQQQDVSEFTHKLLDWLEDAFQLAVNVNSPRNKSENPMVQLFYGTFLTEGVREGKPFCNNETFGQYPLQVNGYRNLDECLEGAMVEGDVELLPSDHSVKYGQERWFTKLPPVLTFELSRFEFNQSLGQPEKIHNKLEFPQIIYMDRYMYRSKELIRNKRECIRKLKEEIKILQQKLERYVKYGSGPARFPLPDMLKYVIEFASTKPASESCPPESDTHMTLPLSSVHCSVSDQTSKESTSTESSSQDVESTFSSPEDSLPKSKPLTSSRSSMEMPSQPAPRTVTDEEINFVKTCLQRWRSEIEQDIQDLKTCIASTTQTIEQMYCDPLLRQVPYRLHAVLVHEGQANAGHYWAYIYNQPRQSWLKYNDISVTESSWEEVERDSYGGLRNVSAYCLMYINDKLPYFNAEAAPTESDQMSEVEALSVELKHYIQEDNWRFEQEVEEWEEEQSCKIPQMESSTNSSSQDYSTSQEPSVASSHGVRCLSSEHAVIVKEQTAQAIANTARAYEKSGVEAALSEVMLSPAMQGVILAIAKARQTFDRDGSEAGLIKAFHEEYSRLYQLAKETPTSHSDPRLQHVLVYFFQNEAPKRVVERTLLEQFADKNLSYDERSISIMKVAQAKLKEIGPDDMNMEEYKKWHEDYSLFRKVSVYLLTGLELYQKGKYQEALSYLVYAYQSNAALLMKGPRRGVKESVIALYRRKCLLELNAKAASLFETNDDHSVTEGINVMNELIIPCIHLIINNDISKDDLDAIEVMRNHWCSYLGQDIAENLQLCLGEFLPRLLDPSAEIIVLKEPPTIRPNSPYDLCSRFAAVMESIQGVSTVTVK
In short: as §1

Measured: log2 ratio of Biotin-Ahx-Ub-VS probe labelling

Cc1ccc(C(=O)NCCNC(=O)CCl)cc1
inactive: USP19 -0.26 | USP22 -0.00216 | USP24 -0.352 | USP25 -0.498 | USP28 -0.493
